Results reported in ChEMBL document CHEMBL3988442, “University of Dundee, Small-Polar-MMV Screening Library” (2021).
Screen size: about 48,000 compounds; about 13,000 (27%) showed an effect of 50% or more. The list shows a part of the results.

Tested on: Wolbachia pipientis
Test: Anti-Wolbachia Cell-Based Screen
Type: functional
Design: scale not given: in the data most compounds retested in dose-response had high values
Details: 5 µM

Structure (SMILES) | Percent Effect [%]
Cc1nc(C)n(CC2CCCN(CC3CCCCC3)C2)n1 (configuration not stated) | 104.8
CCCS(=O)(=O)N1C[C@@H](c2ccccc2)[C@@]2(CCNC2=O)C1 | 108.5
Cc1csc(C(C)(C)NCC(=O)N(C)Cc2ccc(C)o2)n1 | 102.3
COCC1CN(CCc2ccc(OC)c(OC)c2)Cc2c1cnn2C (configuration not stated) | 98.17
COCc1ccccc1C(=O)NS(=O)(=O)c1ccc2c(c1)CCC(=O)N2 | -32.38
CC(C)n1c2ccccc2c2c1cc(C(=O)N(C)C)n2C | 109.8
CCS(=O)(=O)NC1CCCN(c2cc(C)ccc2F)C1=O (configuration not stated) | -7.776
O=C(CC1CC1)N[C@@H]1CN(Cc2ccoc2)C[C@@H]2CCCO[C@@H]21 | -6.81
CCNC(=O)c1ccc2ccc(N(CC)CC)n2c1 | 1.029
CCN(CC)C(=O)CNC(=O)c1c[nH]c2ccc(OC)cc12 | -4.616
COc1cc(OC)cc(-c2noc(C(N)CCSC)n2)c1 (configuration not stated) | 122.3
Cc1nn(C)c(N2CCOCC2)c1CNCc1nccs1 | -7.203
FC(F)(F)c1nc(NC2CCCCC2)c2ccccc2n1 | 111.5
Cc1ccc2c(c1)c(CNC(C)Cn1nc(C)cc1C)nn2C (configuration not stated) | 8.057
Cc1ncoc1C(=O)N1CC[C@@H](O)[C@@H](O)[C@H](N2CCC(F)(F)CC2)C1 | 142
O=C(O)C(F)(F)F.O=C([C@@H]1COC[C@H]2CN(c3ccncn3)C[C@H]21)N1CCCC1 | -1.455
CNc1ncccc1CN1CCN(C)CC(C(=O)N(C)C)C1 (configuration not stated) | 106.5
C[C@@H]1CN(S(=O)(=O)N2CCCC2)CC[C@@]1(O)C1CCOCC1 | -9.489
CC(C)Sc1nnnn1C1CCCC1 | -35.1
Cc1cc(CN(C)C(=O)c2cc(COc3ccccc3)[nH]n2)n[nH]1 | -16.83
COc1ccc(C(=O)N2CCC(C3CCN(c4ncccn4)CC3)C2)o1 (configuration not stated) | -7.407
Cc1noc(C2CCC3(CCN(C(=O)c4ccncn4)CC3)O2)n1 (configuration not stated) | 97.14

Structure (SMILES) | Percent Effect [%]
O=C(CC1CC1)N1CCN(Cc2ccncc2)c2ncccc2C1.O=C(O)C(F)(F)F.O=C(O)C(F)(F)F | 106.6
CCn1ccnc1CN1CCCC(CO)(Cc2cccc(OC)c2)C1 (configuration not stated) | 5.509
CC(c1ccncc1)N(C)C(=O)NCCOc1ccc(C#N)cc1 (configuration not stated) | 100.4
O=C(Nc1ccc(Cn2cccn2)cc1)N1CCC(CO)CC1 | 5.025
CCOc1ccc(CC(CNC(=O)c2ccoc2)C(N)=O)cc1 (configuration not stated) | 0.9555
CC(=O)c1ccccc1C(=O)NCC1(CO)CC1 | -16.93
CCCNC(=O)C(C)NC(=O)Nc1ccccc1SC(F)F (configuration not stated) | -20.86
Cc1nccn1-c1ccc(C(C)NCc2cc[nH]n2)cc1 (configuration not stated) | -2.741
Cc1ncnc2c1CCN(C(=O)c1cccc(F)c1)CC2 | -5.781
COc1cccc(-c2ncc(CN3C[C@@H]4CC[C@H](C3)N(C)C4=O)s2)c1 | 4.635
COc1ccccc1[C@@H]1CN(Cc2ccc3nsnc3c2)C[C@H]1C(=O)O | -7.505
CCOCC(=O)N1CCc2c(ncnc2N2CCOCC2)C1 | -19.06
Cc1nnc(NCC2(c3ccccc3)CCC2)c(C#N)c1C | 7.557
CC(C)n1cnc(C2CN(C)c3ccc(C(=O)NCC4CC4)cc32)n1 (configuration not stated) | -10.28
Cc1ncsc1C(=O)N(C)Cc1ccc(Br)o1 | 23.63
COc1ccc2c(c1)C(NCCc1ncc(C)s1)CCCO2 (configuration not stated) | 17.43
Cc1cnn(CC2CN(Cc3nc4ccccc4n3C)CCO2)c1 (configuration not stated) | 109.8
C=C(C)COc1ccccc1C(=O)N1CCC(C(=O)NCC)C1 (configuration not stated) | 83.75
Cn1cc(N2CC3(CCN(CC4CC4)C3)CC2=O)cn1.O=C(O)C(F)(F)F (configuration not stated) | 3.9
CN(C(=O)Cc1coc(-c2cccs2)n1)C1(C#N)CCC1 | 3.793
Nc1nc2c(c(N3CCC(CN4CCCC4=O)CC3)n1)CCNCC2 | -8.42
CN(CC(C)(C)O)C(=O)Nc1ccc(F)c(-n2cccc2)c1 | 2.422

Structure (SMILES) | Percent Effect [%]
CO[C@H]1CN(S(=O)(=O)c2cn(C)cn2)[C@@H]2CCCO[C@H]12 | -0.7123
COc1cc(CN2C[C@@H]3CNC(=O)[C@H](C)[C@@H]3C2)cc(OC)c1 | 103.5
c1nc2c(c(N3CCOC(Cn4cncn4)C3)n1)CCC2 (configuration not stated) | -6.426
NC(=O)c1cn[nH]c1C1CCCN1C(=O)c1ccccc1 (configuration not stated) | 135.8
CC(C)c1cc(C(=O)N2C[C@H]3CC[C@@H]2CN(Cc2cscn2)C3)no1 | -2.131
CC(C)CCn1ccc(NC2CCSC2)n1 (configuration not stated) | -1.669
Cc1sc(-c2ccco2)nc1C(=O)N(CC1CCOC1)C1CC1 (configuration not stated) | 13.16
CCS(=O)(=O)N1CCOC2(CCCN(c3cccc(C#N)c3)C2)C1 (configuration not stated) | -4.449
Cc1ccc(O)c(C(=O)N2CCC(CN3CCCCCC3)CC2)c1 | 5.424
O=C1N[C@@H]2CCN(C(=O)C3CC3)[C@@H]2C(=O)N1c1ccc(F)cc1 | -5.922
CCn1cnnc1CNC(=O)N1CCOCC1 | -3.836
O=C(c1ccc[nH]1)N1C[C@H](OCc2ccccn2)[C@H]2COC[C@H]21 | 111.2
COCCCC(=O)Nc1cc(Cl)c(Cl)cn1 | -20.73
CCCN1CCC(N(Cc2ncc(C)o2)C(C)=O)C1 (configuration not stated) | 4.824
CCc1nc(CN2CCCC(NCc3cc(C)no3)C2)no1 (configuration not stated) | 2.816
Cc1nc(C)c(CNCc2nnc3n2CCCC3C(F)(F)F)s1 (configuration not stated) | -2.721
CC(C)c1nc(CN(C)C(=O)CNS(=O)(=O)c2cccs2)cs1 | -16.12
CC(C)NS(=O)(=O)c1cc(C(=O)O)cc(-c2ccccc2CO)c1 | 11.88
N#Cc1c(SCCN2CCCCCC2)sc2c(O)cc(O)nc12 | 100.4
CCCC(C)(C)NC(=O)c1cnc(C)s1 | -0.6309
CC(C(=O)N1CCCC1)N1CCC(c2nccn2CC2CCC2)CC1 (configuration not stated) | -1.675
COc1cc(NC(=O)c2ccccc2F)c(C(=O)N(C)C)cc1OC | -7.835

Structure (SMILES) | Percent Effect [%]
NC(=O)CSCC(=O)N1CCc2cc(Cl)cc(Cl)c2C1 | -10.26
CC[C@H]1CN(S(C)(=O)=O)CC[C@H]1CC(=O)NCCOC | 0.9239
CCn1nnc2c1C(COCC(=O)N(C)C)CN(Cc1ccoc1)C2 (configuration not stated) | 95.43
Cc1nccn1CCC1CCN(C(=O)C2CC3(CCNCC3)CN2)CC1 (configuration not stated) | 104.8
Cc1cc(C(F)(F)F)nc(C2(C)CCCN2CC(N)=O)n1 (configuration not stated) | 81.01
c1csc(N2CCCN(Cc3noc(C4CC4)n3)CC2)n1 | 107.3
Nc1cc2c(nn1)CCN(C(=O)c1ccccc1Oc1cccnc1)C2 | -10.76
CCN(C)c1ncnc2c1CCN(C(=O)c1ccccn1)CC2.O=C(O)C(F)(F)F.O=C(O)C(F)(F)F | -0.1551
Cc1nc(N)cc(C2CN(C(=O)c3ccn(C)n3)CCO2)n1 (configuration not stated) | -11.99
C=C(C)COc1cccc(CN(CC)Cc2noc(C)n2)c1 | -43.03
CC(C)OCC(=O)Nc1ccc(Oc2ccc3c(c2)OCO3)nc1 | 77.43
Cc1cccc(C(=O)N(CCCO)S(=O)(=O)c2cccs2)c1 | -17.59
CCNC(=O)CCC(=O)NC1(c2cccc(Br)c2)CC1 | -12.14
CCCC1CN(CCOc2ccccc2)C(=O)c2cccnc2O1 (configuration not stated) | 157.7
Cc1ncsc1CCN(C)C1CCN(c2ncnc3[nH]cnc23)CC1 | 13.21
CN1C(=O)CC(C(=O)O)C12CCN(Cc1ccc(Cl)c(Cl)c1)CC2 (configuration not stated) | -9.214
CN(CC(N)=O)S(=O)(=O)c1ccc(F)cc1Cl | 0.3339
COCCN1CCN(Cc2nnc(-c3occc3C)o2)CC1 | 0.1537
Cn1cc(CCCNC(=O)NC2CCN(c3ccccc3)C2=O)cn1 (configuration not stated) | 20.77
Cc1ccc(C)c(CS(=O)(=O)CC(=O)NCCCOC(C)C)c1 | 103.7
CCCN(CCc1cccc(F)c1)c1ccc2nnnn2n1 | 9.519
Nc1nc(CN2CCCC(Cn3cncn3)C2)nc2ccccc12 (configuration not stated) | -7.621

Structure (SMILES) | Percent Effect [%]
Cc1ccc(N2CCC3(CN(Cc4ccncc4)CCC3(F)F)C2)nn1.O=C(O)C(F)(F)F.O=C(O)C(F)(F)F (configuration not stated) | 101.6
COCCN1CCC(CNC(=O)Nc2ccc(-c3ccccc3)cc2)C1 (configuration not stated) | -0.2028
CC1(C)CN(CC(F)(F)F)CCN1CC(=O)N1CCCCC1 | -2.434
COCc1nc(C)cc(Nc2ccc3c(c2)CC(=O)N3)n1 | -4.999
COCCN1C[C@H]2CN(C(=O)c3ccno3)CCN2C1=O | 3.514
CCOc1ccc(NC(=O)NCC(C)(O)c2cccs2)cc1 (configuration not stated) | 123.8
C1=CCN(c2nc(CC3CC3)nc3c2CCN(C2CCOCC2)CC3)C1 | -5.944
Cc1ccc(C)c(S(=O)(=O)NCCNc2ccc(-n3cccc3)nn2)c1 | 14.81
O=C(Nc1cnc(C2CC2)nc1)N1CCC(CN2CCCC2)C1 (configuration not stated) | 2.987
COCCCN1CCCC2(CCN(S(=O)(=O)c3cccnc3)C2)C1=O (configuration not stated) | -3.769
Cc1ccc(C(=O)N2CCCn3nc(CCC(=O)O)cc3C2)cc1Cl | 11.92
COc1ccc(C(=O)N2CCCC2c2ccco2)cc1OC (configuration not stated) | -0.7331
CN(Cc1noc(C(C)(C)C)n1)CC1CCN(CCO)CC1 | -10.5
COc1cnc(C2(O)CCN(C(=O)c3ccncc3)CC2)c(OC)n1 | -4.993
O=C1CCOC[C@]2(CN(Cc3ccccc3)C[C@H]2c2cccnc2)N1 | 97.51
COc1cccc(C(C)N2CCN(S(C)(=O)=O)CC2)c1 (configuration not stated) | -19.03
Cc1noc(C)c1CC(=O)NCC(C)N1CCOCC1 (configuration not stated) | 8.973
Cc1cccc(C(C(=O)N2CC(Oc3ccccc3F)C2)N(C)C)c1 (configuration not stated) | 3.868
Cc1scc(C(=O)N2CCC3(CCCN(C)C3=O)C2)c1-c1ccccc1 (configuration not stated) | -11
